Source: PubChem BioAssay AID504652 (National Center for Advancing Translational Sciences (NCATS), 2011)
The campaign covered roughly 360,000 compounds. About 11,000 (3.1%) were called active. Rule as the data show it: active = activity change below about -30%; inactive = the rest. The full list was thinned out, with actives kept by preference.

Biological target: D(1A) dopamine receptor (Homo sapiens) (UniProt P21728)
Assay: Antagonist of Human D 1 Dopamine Receptor: qHTS
Details: HEK293 TREx D1 cells, calcium flux, dopamine EC80; at 10 µM; hits give low values
Procedure, shortened: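 HEK293 T-REx cells expressing inducible, force-coupled D1 receptor; no-wash Ca dye, 30–90 min RT. Cmpd → 180 s read at 1 Hz → EC80 DA → 180 s read.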
% is scaled to controls: 0 for no effect and ±100 for the full control effect.

D(1A) dopamine receptor (Homo sapiens), sequence (P21728 whole entry, looked up): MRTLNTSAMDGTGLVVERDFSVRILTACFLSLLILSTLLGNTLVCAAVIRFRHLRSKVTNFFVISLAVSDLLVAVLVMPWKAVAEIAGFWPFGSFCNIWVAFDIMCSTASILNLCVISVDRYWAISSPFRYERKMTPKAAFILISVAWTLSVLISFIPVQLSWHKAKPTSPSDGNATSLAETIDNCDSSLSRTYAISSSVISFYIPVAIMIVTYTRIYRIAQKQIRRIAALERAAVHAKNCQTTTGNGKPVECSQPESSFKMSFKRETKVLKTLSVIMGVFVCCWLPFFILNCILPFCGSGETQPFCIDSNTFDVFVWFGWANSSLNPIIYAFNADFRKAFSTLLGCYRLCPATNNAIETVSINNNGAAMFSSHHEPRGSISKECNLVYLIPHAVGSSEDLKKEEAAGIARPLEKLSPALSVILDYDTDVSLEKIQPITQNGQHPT

SMILES	activity change, negative = inhibition
O=C(CNC(=O)c1ccc(Cl)cc1Cl)OC(C(=O)Nc1cc(C(F)(F)F)ccc1Cl)c1ccccc1 (centres undefined)	6.17% (inactive)
CC(C)(C)C(=O)NCCCNc1ccc([N+](=O)[O-])cc1	-35.6% (active)
COC(=O)c1cnc(N2CCN(c3ccccc3OC)CC2)c2ccccc12	-2.99% (inactive)
CCn1c(CNC(=O)c2ccc(OC)c(OC)c2)nnc1SCC(=O)Nc1ccccc1	-0.592% (inactive)
CC1=C(C(=O)OCC2CCCCC2)C(c2c(F)cccc2Cl)CC(=O)N1 (centres undefined)	-8.23% (inactive)
COc1ccc(NC(=O)/C(Cl)=C(/Cl)S(=O)Cc2ccc(C)cc2)cn1 (centres undefined)	-37.4% (active)
COc1ccc(-c2onc(C)c2C)cc1S(=O)(=O)NCCc1ccccc1	-3.85% (inactive)
O=C(NCc1ccco1)c1cccn2c(=O)c3c4c(sc3nc12)CCCC4	-112% (active)
CC1(C)CN=C(N2CCN(c3ncnc4sc5c(c34)CCCC5)CC2)S1	-2.14% (inactive)
Cc1ccc(C)c(N2CCN(C(=O)Cc3c(C(=O)O)c(C)cn3C)CC2)c1	3.31% (inactive)
CC(=O)N/N=C(\C)c1ccc(Br)cc1Br	25.3% (inactive)
COC(=O)/C=C\C(=O)Nc1cccc([N+](=O)[O-])c1	16.7% (inactive)
O=C(Nc1ccccc1Cc1ccccc1)c1ccc2c(c1)SC1=NS(=O)(=O)CCN12	-30.1% (active)
O=C(CN1C(=O)COc2ccc(S(=O)(=O)N3CCCCCC3)cc21)N1CCN(c2cccc(C(F)(F)F)c2)CC1	-0.903% (inactive)
COc1ccc(-c2c(C)c3ccc(O)c(CN4CCCC4)c3oc2=O)cc1OC	3.24% (inactive)
Cc1nnc(C)n1-c1ccc(C(=O)Nc2cccc(Br)c2)cc1	-6.55% (inactive)
CCc1cc2c(cc3c(=O)n(CC(=O)NCCc4ccc(OC)c(OC)c4)ncn32)s1	-0.482% (inactive)
CC(Sc1nn(-c2ccc(Cl)cc2)c(=S)s1)C(=O)NCC1CCCO1 (centres undefined)	-0.972% (inactive)
Cc1c(CN2CC[C@@H](N3CCN(c4ccccn4)CC3)[C@H](O)C2)[nH]c2ccc(F)cc12	-30.2% (active)
Cc1nc2c(-c3ccccc3)c(C)nn2c(C)c1CCC(=O)NCCc1ccccc1	-7.07% (inactive)
O=C(NCCNc1ccc([N+](=O)[O-])cc1Cl)c1ccccc1F	-1.54% (inactive)
CCN(CCCNC(=O)c1cc2c(=O)n(CC)c3ccccc3c2s1)Cc1ccccc1	11.6% (inactive)
CC(C)Cc1nnc(NC(=O)CCC(=O)Nc2ccc3cn[nH]c3c2)s1	-55.6% (active)

SMILES	activity change, negative = inhibition
COc1ccccc1C(=O)NCCn1cc(SCc2ccccc2Cl)c2ccccc21	-10.4% (inactive)
CCc1ccc(C(=O)COC(=O)c2ccco2)cc1	3.84% (inactive)
COc1cccc(CNc2nccn(-c3ccc(OC)c(OC)c3)c2=O)c1	6.9% (inactive)
COc1cccc(CNC(=O)CN2C(=O)CCc3cc(S(=O)(=O)N4CCOCC4)ccc32)c1	-4.09% (inactive)
Cc1cc(C)c(NC(=O)Cn2c(SCC(=O)NCc3ccccc3)nc3ccccc32)c(C)c1	2.9% (inactive)
CCCS(=O)(=O)N1CCCC(C(=O)NCCN2CCCCC2C)C1 (centres undefined)	-41.8% (active)
COc1ccc(NC(=O)Nc2ccc3nsnc3c2)cc1	-36.6% (active)
Cc1ccc(C(C)NC(=O)Cn2nc(C)c([N+](=O)[O-])c2C)cc1 (centres undefined)	-12% (inactive)
O=C(/C=C/c1ccc([N+](=O)[O-])cc1)NCCSCc1ccco1	-97.8% (active)
Cc1ccc(S(=O)(=O)N2[C@@H](c3cccc(Cl)c3)C(C(=O)O)=CC[C@H]2c2ccc(Cl)c(Cl)c2)cc1	-17.8% (inactive)
CCn1c(=O)cc(OCC(=O)NCCCN2CCN(c3cccc(Cl)c3)CC2)c2ccccc21	-46.8% (active)
CCn1c(C)c(C)c2cc(C(=O)NCCc3cc(OC)ccc3OC)ccc21	13.1% (inactive)
O=C(Cc1ccc(Cl)cc1)NCC(c1cccs1)S(=O)(=O)c1ccc(Cl)cc1 (centres undefined)	4.53% (inactive)
CC(C)(C)NC(=O)/C(=C/c1cccnc1)NC(=O)c1ccco1	-13.6% (inactive)
Cc1cc(C(=O)OCC(=O)c2c(N)n(C)c(=O)n(C)c2=O)c(C)o1	-60.8% (active)
O=C(Nc1ccc(-c2nc3cc(NC(=O)c4ccccc4Cl)ccc3o2)cc1)c1ccccc1Cl	6.02% (inactive)
CCOc1ccc(OCC)c(NC(=O)CN(c2ccc(C)cc2)S(=O)(=O)c2c(C)n[nH]c2C)c1	-7.76% (inactive)
CSc1ccccc1C(=O)Nc1cccc(C(C)=O)c1	-13.7% (inactive)
CSc1ccccc1OCc1cc(C(=O)N(C)CCc2c(C)n[nH]c2C)no1	-4.34% (inactive)
Cc1ccc2nc(C)c3c(c2c1)N(c1ccccc1)CC3	-47.3% (active)
O=C(CSc1ncc(-c2ccccc2)[nH]1)Nc1ccc(F)cc1F	-8.22% (inactive)
CCOC(=O)c1c(NC(=O)/C=C/c2ccc(OC)cc2)sc2c1CCC(C)C2 (centres undefined)	-4.93% (inactive)
COc1ccc(/C(O)=C2/C(=O)C(=O)N(CC3CCCO3)C2c2ccc(OC)c(OC)c2)cc1 (centres undefined)	-3.45% (inactive)

SMILES	activity change, negative = inhibition
CCOc1ccc(CCNC(=O)c2ccc3c(c2)sc2nc(-c4ccc(F)cc4)cn23)cc1OCC	0.197% (inactive)
CC(=O)c1sc(NC(=O)C2=NN(c3ccccc3)C(=O)CC2)nc1C	2.3% (inactive)
NS(=O)(=O)c1ccc(Nc2nc(-c3ccccc3)cs2)cc1	-31.8% (active)
Cc1cc2c(s1)c1cnn(Cc3cc(F)c(Cl)cc3Cl)c(=O)c1n2C	3.83% (inactive)
Cc1cc(Cl)ccc1OCCCC(=O)NCc1ccccn1	-2.23% (inactive)
Cc1ccc(-c2cc(N)n(Cc3cccc(Cl)c3)n2)cc1	-6.88% (inactive)
O=S(=O)(c1cccc(Cn2nnc(-c3ccc(F)cc3)n2)c1)N1CCOCC1	-46.2% (active)
COc1cccc(CNC(=O)c2ccc3c(c2)N(Cc2ccc(C(F)(F)F)cc2)C(=O)c2ccccc2S3)c1OC	-2.43% (inactive)
CCCCC(CC)CNC(=O)C1CCN(S(=O)(=O)c2cccc3nsnc23)CC1 (centres undefined)	5.74% (inactive)
Cc1ccc(NS(=O)(=O)c2ccc3c(c2)n(C)c(=O)c(=O)n3C)c(C)c1	3.25% (inactive)
COc1ccc(CNC(=O)Cc2coc3ccc(C(C)C)cc23)cc1	-5.84% (inactive)
COc1ccc(-n2nnnc2SCC(=O)c2ccc(OC)c(OC)c2)cc1	16.4% (inactive)
COc1cccc(CNC(=O)c2ccc3c(Cl)c4c(nc3c2)CCCC4)c1	-2.7% (inactive)
Brc1ccc(-c2csc(N/N=C/c3cccnc3)n2)cc1	-16.3% (inactive)
O=C(c1ccc(Br)o1)N1CCN(CCOc2ccccc2)CC1	3.56% (inactive)
COc1cccc(NC(=O)CN(C)C(C)C(=O)Nc2ccc(C#N)cc2)c1 (centres undefined)	-40.7% (active)
CC(=O)N1CCCc2cc(S(=O)(=O)CCC(=O)N3CCN(c4ccccc4)CC3)ccc21	-0.97% (inactive)
Cc1nn(C)c2c1c(C(F)(F)F)cc(=O)n2C(C)C(=O)NCc1ccc(Cl)cc1 (centres undefined)	16.7% (inactive)
Cc1ccc(C)c(Cn2c(C(=O)O)c(CNCc3cccs3)c3ccccc32)c1	57.2% (inactive)
C#CCCCc1nc2ccccc2c(=O)n1N	3.38% (inactive)
O=C(NCCC1=CCCCC1)c1ccc2c(c1)N(Cc1ccccc1F)C(=O)c1ccccc1S2(=O)=O	-12.5% (inactive)
O=C1CCCc2cc(S(=O)(=O)N3CCCC(C(=O)NCc4ccccc4)C3)ccc2N1 (centres undefined)	-3.91% (inactive)
CCOC(=O)N1CCN(CC(=O)n2c(C)c(C)c3ccccc32)CC1	6.89% (inactive)

SMILES	activity change, negative = inhibition
COc1cccc(-c2cccc(NC(=O)C3CCN(C4CCC4)CC3)c2)c1	30.7% (inactive)
CCOc1ccccc1C1CC(c2ccccc2)Nc2nc(N)nn21 (centres undefined)	-30.1% (active)
O=c1oc(-c2ccco2)nc2sc3c(c12)CCCCC3	-12.2% (inactive)
COc1ccc(NS(=O)(=O)c2ccc(Oc3c(C#N)cccc3C#N)cc2)cc1	-44.8% (active)
Cc1ccc(-c2nn(CCC(=O)Nc3ccc(OC(F)(F)F)cc3)c(=O)c3ccccc23)cc1	-11% (inactive)
COc1ccccc1OCCC(=O)OCC(=O)NC(=O)NC(C)(C)C	-0.18% (inactive)
CN(C(=O)CSc1nc2ccc(NC(=O)COc3ccccc3)cc2s1)c1ccccc1	-11.3% (inactive)
O=S(=O)(c1ccc(SCc2ccc(Br)cc2)nc1)N1CCOCC1	-43.1% (active)
C/C=C/c1ccc(OCC(=O)OCC(=O)Nc2c(C)nn(-c3ccccc3)c2C)c(OC)c1	-92.1% (active)
Cc1oc2ncn(CC(C)C)c(=O)c2c1C(=O)N1CCN(c2ccccc2F)CC1	-5.83% (inactive)
Cc1nn(-c2ccccc2)c(Cl)c1/C=C/C(=O)c1ccc(O)cc1	-19.2% (inactive)
COc1ccc(-c2cn3nc(N4CCC(C(=O)Nc5cccc(C)c5C)CC4)sc3n2)cc1	-7.07% (inactive)
CCOc1ccc(C(=O)c2cn(Cc3ccc(F)cc3)c3ccc(F)cc3c2=O)cc1	-1.13% (inactive)
COc1ccc(-c2nc(SCC(=O)N3CCCCC3C)n[nH]2)cc1 (centres undefined)	9.65% (inactive)
NS(=O)(=O)c1ccc(NS(=O)(=O)/C=C/c2ccccc2)cc1	4.29% (inactive)
CCCCN(C)CCCNC(=O)CN1N=C(c2ccc(OC)cc2)CCC1=O	3.24% (inactive)
CCNS(=O)(=O)c1ccc(NC(=O)CSc2nc(-c3ccco3)cc(C(F)(F)F)n2)cc1	7% (inactive)
O=C(CSc1ccccc1F)NC1CCS(=O)(=O)C1 (centres undefined)	2.27% (inactive)
O=C(CCCCn1c(=O)c2ccccc2n(CC(=O)Nc2cccc(C(F)(F)F)c2)c1=O)NCc1ccc2c(c1)OCO2	3.4% (inactive)
CCCC12CN3CC(CCC)(CN(C1)C3c1c[nH]c3ccc(OC)cc13)C2=O (centres undefined)	-7% (inactive)
